This is an account of results in PubChem BioAssay AID720518 (National Center for Advancing Translational Sciences (NCATS), 2013).

Inconclusive results are not listed. Unmarked numbers belong to inactive results. Calls come from the whole dose curve.

The nature of this test: qHTS for Inhibitors of Cell Surface uPA Generation: Wild-type Protective Antigen (WT-PrAg) Counterscreen for Cherry-picked Compounds. Note: 0% is about no effect. To be noted: cells, WT protective antigen toxicity counterscreen; series mostly up to 115 µM; activity (protection): at the top concentration. (In qHTS, concentration-response curves come from the screen itself.)
Take `CC1(C)CC(=O)C([N+](=O)[O-])=C(NCCCC(=O)O)C1`: the “activity (protection)” value is 1.57%.

In the case of `Cc1cccc(NC(=O)C2CCCN(S(=O)(=O)c3ccc4[nH]c(=O)ccc4c3)C2)c1` (stereo unspecified), the “activity (protection)” value is -1.13%.

As for `Cc1cc(C)n2c(SCC#N)nnc2n1`, the “activity (protection)” value was -0.12%.

Regarding `CCN(C1CCS(=O)(=O)C1)S(=O)(=O)c1ccc2ccccc2c1` (stereo unspecified), the “activity (protection)” value is -0.166%.

Regarding `Cc1c(C(=O)N(Cc2ccccc2Cl)C2CCS(=O)(=O)C2)oc2ccccc12` (stereo unspecified), the “activity (protection)” value was -2.16%.

Turning to `Cn1c(=O)c2c(ncn2CCO)n(C)c1=O`, the “activity (protection)” value was -0.0315%.

On to `COc1cc(NC(=O)CSc2nnc3ccc(-c4ccncc4)nn23)cc(OC)c1`, for which the “activity (protection)” value was 1.47%.

For the compound `Oc1c(N=NC(=S)Nc2ccccc2F)c2ccccc2n1Cc1ccccc1Cl`, the “activity (protection)” value was -0.848%.

In the case of `CC(/C=C1\SC(=S)N(CCCC(=O)Nc2ccc(C(=O)O)cc2)C1=O)=C\c1ccccc1`, the “activity (protection)” value was -1.6%.

Turning to `O=S(=O)(NCC(c1cccnc1)N1CCOCC1)c1ccccc1` (stereo unspecified), the “activity (protection)” value is -1.02%.

On to `NC(=O)CC(NC(=O)Cc1cccc2ccccc12)c1ccc(N2CCN(c3ccccc3)CC2)c([N+](=O)[O-])c1` (stereo unspecified), for which the “activity (protection)” value is 0.0175%.

As for `CCOc1ccccc1C(=O)NC1CCN(CC(=O)Nc2cc(OC)ccc2OC)CC1`, the “activity (protection)” value was -0.466%.

On to `Cc1nc(SCc2nc3ccccc3[nH]2)c2oc3cc([N+](=O)[O-])ccc3c2n1`, for which the “activity (protection)” value was -2.07%.

For the compound `NC(=O)c1ccc(NC(=O)CN2CCN(S(=O)(=O)c3ccc4ccccc4c3)CC2)cc1`, the “activity (protection)” value is 1.81%.

Regarding `O=C(Cc1n[nH]c(=O)c2ccccc12)Nc1cccc(S(=O)(=O)N2CCCCCC2)c1`, the “activity (protection)” value is -2.16%.

Turning to `Cc1cc2c(cc1S(=O)(=O)Nc1ccc(F)cc1)n(C)c(=O)c(=O)n2C`, the “activity (protection)” value is -0.472%.
